Each structure is given as a SMILES string. A number with no mark means an inactive call. Inconclusive results are not listed. Entries that show only a call come without a potency. The source made the active and inactive calls. The call rests on the fitted dose curve.
Potency means the concentration at half of the fitted maximal effect.

In one assay the target is Acetylcholinesterase (Homo sapiens) (UniProt P22303). The experiment in a line: Acetylcholinesterase (AChE) small molecule antagonists: colormetric cell-based qHTS assay (AID 1347395). Further: nearly all actives have a fitted effect of over 30% in size. The note with it: SH-SY5Y cells AChE activity, colorimetric (Ellman); series mostly up to 115 µM. Put shortly: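 AChE inhibition read colorimetrically via DTNB–thiocholine in SH-SY5Y cells. Compound 30 min, substrate 90 min, both 37 C.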
Chain of Acetylcholinesterase (Homo sapiens) (P22303 whole entry, looked up): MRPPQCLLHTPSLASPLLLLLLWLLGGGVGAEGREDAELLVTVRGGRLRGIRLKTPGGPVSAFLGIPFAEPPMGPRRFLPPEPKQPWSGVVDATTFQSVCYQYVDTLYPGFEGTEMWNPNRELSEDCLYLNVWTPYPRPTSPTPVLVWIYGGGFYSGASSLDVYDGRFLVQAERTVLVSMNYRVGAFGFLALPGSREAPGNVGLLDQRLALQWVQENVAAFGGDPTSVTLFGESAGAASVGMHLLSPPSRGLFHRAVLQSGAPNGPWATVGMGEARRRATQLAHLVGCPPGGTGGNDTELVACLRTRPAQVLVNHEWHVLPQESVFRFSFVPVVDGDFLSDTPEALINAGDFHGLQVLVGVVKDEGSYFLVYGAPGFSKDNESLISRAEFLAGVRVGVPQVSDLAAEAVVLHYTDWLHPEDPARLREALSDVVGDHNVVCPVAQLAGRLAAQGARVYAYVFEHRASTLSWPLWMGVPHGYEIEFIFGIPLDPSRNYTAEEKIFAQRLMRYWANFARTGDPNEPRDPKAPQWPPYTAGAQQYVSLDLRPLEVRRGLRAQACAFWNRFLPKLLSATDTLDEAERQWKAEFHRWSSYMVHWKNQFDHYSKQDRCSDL
As to `COC(=O)c1ccc(OC)cc1`, the Potency entry is “inactive”.
Regarding `COC(=O)c1cc(S(N)(=O)=O)ccc1OC`, the Potency entry was “inactive”.
`CC(CN=Cc1ccccc1O)N=Cc1ccccc1O` (stereo not given): the Potency result was “inactive”.
Same read-out and setting: the result for `CCC(=O)/C=C/c1ccc(OC)cc1` reads “inactive”.
As to `CCCCOCCOC(=O)CCCCCCCCC(=O)OCCOCCCC`, the Potency entry was “inactive”.
The same measure, in the same setting: with `O=S(=O)(O)CCN1CCN(CCO)CC1` the entry was “inactive”; with `C#CCOC(=O)[C@@H](C)Oc1ccc(Oc2ncc(Cl)cc2F)cc1`, “inactive”; with `O=C(O)Cc1sc(-c2ccccc2)nc1-c1ccc(Cl)cc1`, “inactive”.
`Cc1cc(-n2nc3ccc(Cl)cc3n2)c(O)c(C(C)(C)C)c1`: the Potency result was “inactive”.
For `O=C(O)c1ccccc1-c1ccc(C(F)(F)F)cc1`, the Potency result was “inactive”.
Same read-out and setting: with `CC1OCCC1=O` (stereo not given) the entry was “inactive”; with `CC(C)CCCO`, “inactive”; with `N#CCCCC(C#N)CCC#N` (stereo not given), “inactive”.
In the case of `CCOc1cccc(N)c1`, the Potency result was “inactive”.
The same measure, in the same setting: the result for `Clc1cc(Cl)c2c(c1)N=C1CCCCCN1C2` reads 776 nM (active); that for `CCCCCCCCCCCCC1CO1` (stereo not given), “inactive”; that for `COc1cc(-c2ccc(N=C=O)c(OC)c2)ccc1N=C=O`, “inactive”.
Same read-out and setting: with `C=CC(=O)NCOCC(C)C` the entry was “inactive”; with `O=C(c1ccccc1)C1CCC1`, “inactive”.
The same measure, in the same setting: with `C=C(C)CCCC` the entry was “inactive”.
As to `O=C(O)c1ccc2c(c1)nc(C(=O)NC1CCN(C3CC3)CC1)n2Cc1cc(-c2ccc(Cl)s2)on1`, the activity, negative = inhibition is -6.96% [at 23.6 µM].
For the compound `COc1cc(OC)cc(OC)c1`, the Potency entry is “inactive”.
Still for that read-out and setting: the result for `CCOc1ccc(NC(=O)OC(C)C)cc1OCC` reads “inactive”.
`O=C1N(c2ccccc2)c2ccccc2C1(Cc1ccncc1)Cc1ccncc1`: the Potency result is “inactive”.
On to `CC(S)C(=O)NCC(=O)O` (stereo not given), for which the Potency entry is “inactive”.
On to `NC(=O)c1c(Cl)cccc1Cl`, for which the Potency result was “inactive”.
As to `O=C(O)CCCCCCCCCCCBr`, the Potency result is “inactive”.
On the same count and under the same terms, with `Cc1cc(C(C#N)c2ccc(Cl)cc2)c(Cl)cc1NC(=O)c1cc(I)cc(I)c1O` (stereo not given) the entry was “inactive”; with `O=Cc1cccc(Br)c1`, “inactive”.
`CC(C)=CCC/C(C)=C/CC/C(C)=C/CCC(=O)OC/C=C(\C)CCC=C(C)C`: the Potency entry is “inactive”.
The same measure, in the same setting: with `O=C(Cn1ccnc1[N+](=O)[O-])NCCO` the entry was “inactive”; with `CO[C@H]1C=CO[C@@]2(C)Oc3c(C)c(O)c4c(O)c(cc(O)c4c3C2=O)NC(=O)/C(C)=C\C=C/[C@H](C)[C@H](O)[C@@H](C)[C@@H](O)[C@@H](C)[C@H](OC(C)=O)[C@@H]1C`, “inactive”.
For `CC(C)COC(=O)COc1ccc(Cl)cc1Cl`, the Potency entry is “inactive”.
Consider `CCCCCC(C)OC(=O)COc1ccc(Cl)c2cccnc12` (stereo not given), for which the Potency result is “inactive”.
The same measure, in the same setting: the result for `CC(C)C(=O)OCC(C)(C)C(O)C(C)C` (stereo not given) reads “inactive”; that for `CC(C)CCOC(=O)c1ccc(N(C)C)cc1`, “inactive”; that for `COc1cc(C(=O)NC2CCCNC2)cc(OC)c1OC` (stereo not given), “inactive”.
Turning to `N#CSCSc1nc2ccccc2s1`, the Potency entry was “inactive”.
Same read-out and setting: with `CN(C)CCN1CCN(c2cccc(Cl)c2)C1=O` the entry was “inactive”; with `O=C(Nc1ccc(Cl)cc1)Nc1ccc(Cl)c(C(F)(F)F)c1`, “inactive”.

Another assay shares this target. The experiment in a line: Acetylcholinesterase (AChE) small molecule antagonists: enzyme-based qHTS assay (AID 1347397). Further: nearly all actives have a fitted effect of over 55% in size. The note with it: Potency: AChE enzyme activity inhibition; outcome: AChE enzyme activity inhibition; series mostly up to 115 µM. The procedure, abridged:
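Colorimetric DTNB read-out of thiocholine released from acetylthiocholine by recombinant human AChE (50 mU/mL as dispensed). Compounds were preincubated 30 min at RT before substrate/DTNB addition, with a 10 min RT reaction.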
On the technique in general: In qHTS, concentration-response curves come from the screen itself.
For `COC(=O)c1ccc(OC)cc1`, the Potency result was “inactive”.
Same read-out and setting: the result for `COC(=O)c1cc(S(N)(=O)=O)ccc1OC` reads “inactive”.
Still for that read-out and setting: with `CC(CN=Cc1ccccc1O)N=Cc1ccccc1O` (stereo not given) the entry was “inactive”; with `CCC(=O)/C=C/c1ccc(OC)cc1`, “inactive”.
In the case of `CCCCOCCOC(=O)CCCCCCCCC(=O)OCCOCCCC`, the Potency entry is “inactive”.
On the same count and under the same terms, the result for `O=S(=O)(O)CCN1CCN(CCO)CC1` reads “inactive”; that for `C#CCOC(=O)[C@@H](C)Oc1ccc(Oc2ncc(Cl)cc2F)cc1`, “inactive”; that for `O=C(O)Cc1sc(-c2ccccc2)nc1-c1ccc(Cl)cc1`, “inactive”.
Same read-out and setting: the result for `Cc1cc(-n2nc3ccc(Cl)cc3n2)c(O)c(C(C)(C)C)c1` reads “inactive”; that for `O=C(O)c1ccccc1-c1ccc(C(F)(F)F)cc1`, “inactive”.
Still for that read-out and setting: the result for `CC1OCCC1=O` (stereo not given) reads “inactive”; that for `CC(C)CCCO`, “inactive”; that for `N#CCCCC(C#N)CCC#N` (stereo not given), “inactive”.
For `CCOc1cccc(N)c1`, the Potency entry was “inactive”.
Same read-out and setting: the result for `Clc1cc(Cl)c2c(c1)N=C1CCCCCN1C2` reads 871 nM (active).
On the same count and under the same terms, the result for `CCCCCCCCCCCCC1CO1` (stereo not given) reads “inactive”.
Still for that read-out and setting: with `COc1cc(-c2ccc(N=C=O)c(OC)c2)ccc1N=C=O` the entry was “inactive”; with `C=CC(=O)NCOCC(C)C`, “inactive”; with `O=C(c1ccccc1)C1CCC1`, “inactive”.
Consider `C=C(C)CCCC`, for which the Potency entry was “inactive”.
As to `O=C(O)c1ccc2c(c1)nc(C(=O)NC1CCN(C3CC3)CC1)n2Cc1cc(-c2ccc(Cl)s2)on1`, the activity change, negative = inhibition is 2.26% [at 23.6 µM].
Regarding `COc1cc(OC)cc(OC)c1`, the Potency result was “inactive”.
For the compound `CCOc1ccc(NC(=O)OC(C)C)cc1OCC`, the Potency result was “inactive”.
The same measure, in the same setting: with `O=C1N(c2ccccc2)c2ccccc2C1(Cc1ccncc1)Cc1ccncc1` the entry was “inactive”; with `CC(S)C(=O)NCC(=O)O` (stereo not given), “inactive”.
Turning to `NC(=O)c1c(Cl)cccc1Cl`, the Potency entry is “inactive”.
Consider `O=C(O)CCCCCCCCCCCBr`, for which the Potency result is “inactive”.
On the same count and under the same terms, the result for `Cc1cc(C(C#N)c2ccc(Cl)cc2)c(Cl)cc1NC(=O)c1cc(I)cc(I)c1O` (stereo not given) reads “inactive”.
On the same count and under the same terms, the result for `O=Cc1cccc(Br)c1` reads “inactive”; that for `CC(C)=CCC/C(C)=C/CC/C(C)=C/CCC(=O)OC/C=C(\C)CCC=C(C)C`, “inactive”.
With `O=C(Cn1ccnc1[N+](=O)[O-])NCCO`, the Potency result was “inactive”.
Take `CO[C@H]1C=CO[C@@]2(C)Oc3c(C)c(O)c4c(O)c(cc(O)c4c3C2=O)NC(=O)/C(C)=C\C=C/[C@H](C)[C@H](O)[C@@H](C)[C@@H](O)[C@@H](C)[C@H](OC(C)=O)[C@@H]1C`: the Potency result is “inactive”.
For `CC(C)COC(=O)COc1ccc(Cl)cc1Cl`, the Potency entry is “inactive”.
Same read-out and setting: the result for `CCCCCC(C)OC(=O)COc1ccc(Cl)c2cccnc12` (stereo not given) reads “inactive”; that for `CC(C)C(=O)OCC(C)(C)C(O)C(C)C` (stereo not given), “inactive”.
With `CC(C)CCOC(=O)c1ccc(N(C)C)cc1`, the Potency result is “inactive”.
The same measure, in the same setting: the result for `COc1cc(C(=O)NC2CCCNC2)cc(OC)c1OC` (stereo not given) reads “inactive”.
Take `N#CSCSc1nc2ccccc2s1`: the Potency entry is “inactive”.
In the case of `CN(C)CCN1CCN(c2cccc(Cl)c2)C1=O`, the Potency entry was “inactive”.
Turning to `O=C(Nc1ccc(Cl)cc1)Nc1ccc(Cl)c(C(F)(F)F)c1`, the Potency result is “inactive”.
